Assay results as given in PubChem BioAssay (NCATS).
Inconclusive results are not listed. Values without a mark were called inactive. Activity calls are given as the source filed them. The call rests on the fitted dose curve; tested in HEK293 reporter line.

Assay: qHTS for Inhibitors of the Functional Ribonucleoprotein Complex (vRNP) of Lassa (LASV) Arenavirus: LASV Primary Screen - GLuc reporter signal (AID 1347082); further: nearly all actives have a fitted effect of over 60% in size
Details: LASV minigenome vRNP, Gaussia luciferase reporter; series mostly up to 57.5 µM; activity change, negative = inhibition: at the top concentration
On the % scale 0 is the no-effect control and ±100 the full control effect; potency means the concentration at half of the fitted maximal effect.

Structure (SMILES) | activity change, negative = inhibition | Potency
CC(C)c1onc(-c2c(Cl)cccc2Cl)c1COc1ccc(C=Cc2cccc(C(=O)O)c2)c(Cl)c1 | 1.98% | –
COc1ccc(C(=O)OC2CC3CCC(C2)[N+]3(C)[O-])cc1OC (stereo not given) | 13.1% | –
C[C@@H]1C(=O)O[C@@H]2CC34[C@H]5C[C@@H](C(C)(C)C)C36[C@H](OC(=O)[C@@H]6O)OC4(C(=O)O5)[C@@]12O (stereo not given in full) | -2.04% | –
C=C[C@@]1(C)CC(=O)[C@]2(O)[C@@]3(C)[C@@H](O)CCC(C)(C)[C@@H]3[C@H](OC(C)=O)[C@H](O)[C@@]2(C)O1 | 23.1% | –
NC[C@@H]1O[C@@H](O[C@H]2[C@@H](O)[C@H](O[C@@H]3[C@@H](O)[C@@H](N)C[C@H](N)[C@H]3O[C@H]3O[C@H](CN)[C@@H](O)[C@@H](O)[C@H]3N)O[C@H]2CO)[C@H](N)[C@@H](O)[C@@H]1O | -1.08% | –
CCC(CC)C(=O)O | -3.57% [at 115 µM] | –
O=C(/C=C/c1ccc(O)cc1)OC[C@H]1O[C@@H](Oc2c(-c3ccc(O)cc3)oc3cc(O)cc(O)c3c2=O)[C@H](O)[C@@H](O)[C@@H]1O | -14.9% [at 24.7 µM] | –
CC1=CC2OC3CC4OC(=O)C=CC=CC(C(C)O)OCC(O)C(C)CC(=O)OCC2(CC1O)C4(C)C31CO1 (stereo not given) | -64.3% | –
Cc1cc(Nc2nc(N[C@@H](C)c3ccc(F)cc3)c(C#N)cc2F)n[nH]1 | 2.12% | –
COC(=O)c1ccc(OC)cc1 | 1.12% [at 115 µM] | –
O=C[C@H](O)[C@@H](O)[C@H](O[C@H]1O[C@H](CO)[C@@H](O[C@H]2O[C@H](CO)[C@@H](O)[C@H](O)[C@H]2O)[C@H](O)[C@H]1O)[C@H](O)CO | -0.475% | –
C=C1C[C@@]23CC4C5[C@@]6(C)C[C@H](O)C[C@@]57C2[C@H](O)[C@@H]1[C@H](O)[C@H]3[C@H]7N4C6 | -1.02% | –
CCCCC/C=C\C/C=C\C[C@H](O)/C=C/C=C\CCCC(=O)O | 6.73% [at 0.757 µM] | –
CCC(=O)NC[C@H](Cc1ccc(OCCc2nc(-c3ccccc3)oc2C)cc1)NC(C)=CC(=O)c1ccc(C(F)(F)F)cc1 | -0.0192% | –
CC1=C(O)C(=O)CO1 | 1.57% [at 115 µM] | –
COc1ccc(C[C@@H](C)[C@@H](C)Cc2ccc(OC)c(OC)c2)cc1OC | – | 21.7 µM (active)
CCCCCCCCCCCCCC | -16.3% [at 115 µM] | –
COC(=O)C1(Cc2ccc(O)c(CC3OC3(C)C)c2)OC(=O)C(O)=C1c1ccc(O)cc1 (stereo not given) | -6.03% | –
C=C(C)[C@@H]1CCC2(C(=O)O)CC[C@]3(C)[C@H](CC[C@@H]4[C@@]5(C)CCC(=O)C(C)(C)[C@@H]5CC[C@]43C)[C@@H]12 (stereo not given in full) | -18.5% | –
CC(O)CC(=O)O (stereo not given) | -2.8% | –

Structure (SMILES) | activity change, negative = inhibition | Potency
Nc1nc(Cl)nc2c1ncn2[C@@H]1O[C@H](CO)C(O)[C@H]1O (stereo not given in full) | -57.4% | –
C=CC(C)(CCC=C(C)C)OC=O (stereo not given) | -1.97% [at 115 µM] | –
CC(C)=CCC/C(C)=C/C(=O)O | 0.549% [at 115 µM] | –
CC12CCC(C1)C(C)(C)C2O (stereo not given) | -17.2% [at 115 µM] | –
CC(=O)OC(C)c1ccccc1 (stereo not given) | 7.57% [at 115 µM] | –
COc1cc(C)cc(C(=O)O)c1C1=C(O)c2cccc(O)c2C(=O)C1=O | 3.43% | –
COC1=CC(=O)CC(C)C12Oc1cc(OC)cc(OC)c1C2=O (stereo not given) | 17.8% | –
NC1C(O)OC(CO)[C@@H](O)[C@@H]1O[C@H]1O[C@@H](C(=O)O)C(O)C(O)C1O (stereo not given in full) | 13.2% | –
C[C@H]1[C@H](C)CC[C@]2(C(=O)O)CC[C@]3(C)C(=CC[C@@H]4[C@@]5(C)C[C@@H](O)[C@H](O)C(C)(C)[C@@H]5CC[C@]43C)[C@H]12 | 5.38% | –
COc1c2ccoc2c(OC[C@@H](OC(C)=O)C(C)(C)O)c2oc(=O)ccc12 | 6.51% | –
CCCCC[C@H](O)/C=C/[C@H]1OC(O)C[C@H](O)[C@@H]1C/C=C\CC(=O)O (stereo not given in full) | -6.19% [at 0.757 µM] | –
CC1(C)CCC[C@]2(C)[C@H]3CCO[C@]3(C)CC[C@@H]12 | -1.66% [at 115 µM] | –
CC12C=CC(=O)C=C1CCC1C2C(=O)CC2(C)C(=O)CCC12 (stereo not given) | 1.57% | –
COc1ccc2c(c1)C(=O)CC(c1ccc(OC)c(OC)c1)O2 (stereo not given) | 0.188% | –
O=C(NCCCCNCCCNC(=O)c1ccccc1)c1ccccc1 | 3.85% | –
CCCCN | -6.84% | –
COc1ccc(-c2coc3cc(O)ccc3c2=O)cc1OC | 7.15% | –
CCC(=O)OCC(=O)[C@@]1(OC(=O)CC)[C@@H](C)C[C@@H]2[C@H]3CCC4=CC(=O)C=C[C@]4(C)[C@@]3(F)[C@@H](O)C[C@@]21C | 17.4% | –
Nc1nc(Cl)nc2c1ncn2[C@@H]1O[C@H](CO)[C@@H](O)[C@H]1F | -6.39% | –
COc1cc(/C=C/c2ccccc2)cc(OC)c1 | 0.0941% | –

Assay: qHTS for Inhibitors of the Functional Ribonucleoprotein Complex (vRNP) of Lassa (LASV) Arenavirus: Viability assay - alamar blue signal for LASV Primary Screen (AID 1347083); further: nearly all actives have a fitted effect of over 80% in size
Details: cell viability, alamar blue fluorescence (LASV minigenome counter-screen); series mostly up to 57.5 µM; activity change, negative = reduced viability: at the top concentration

Structure (SMILES) | activity change, negative = reduced viability | Potency
CC(C)c1onc(-c2c(Cl)cccc2Cl)c1COc1ccc(C=Cc2cccc(C(=O)O)c2)c(Cl)c1 | 8.82% | –
COc1ccc(C(=O)OC2CC3CCC(C2)[N+]3(C)[O-])cc1OC (stereo not given) | 1.37% | –
C[C@@H]1C(=O)O[C@@H]2CC34[C@H]5C[C@@H](C(C)(C)C)C36[C@H](OC(=O)[C@@H]6O)OC4(C(=O)O5)[C@@]12O (stereo not given in full) | 22.8% | –
C=C[C@@]1(C)CC(=O)[C@]2(O)[C@@]3(C)[C@@H](O)CCC(C)(C)[C@@H]3[C@H](OC(C)=O)[C@H](O)[C@@]2(C)O1 | -0.0982% | –
NC[C@@H]1O[C@@H](O[C@H]2[C@@H](O)[C@H](O[C@@H]3[C@@H](O)[C@@H](N)C[C@H](N)[C@H]3O[C@H]3O[C@H](CN)[C@@H](O)[C@@H](O)[C@H]3N)O[C@H]2CO)[C@H](N)[C@@H](O)[C@@H]1O | -2.61% | –
CCC(CC)C(=O)O | 15.7% [at 115 µM] | –
O=C(/C=C/c1ccc(O)cc1)OC[C@H]1O[C@@H](Oc2c(-c3ccc(O)cc3)oc3cc(O)cc(O)c3c2=O)[C@H](O)[C@@H](O)[C@@H]1O | -17.5% [at 24.7 µM] | –
CC1=CC2OC3CC4OC(=O)C=CC=CC(C(C)O)OCC(O)C(C)CC(=O)OCC2(CC1O)C4(C)C31CO1 (stereo not given) | -133% | –
Cc1cc(Nc2nc(N[C@@H](C)c3ccc(F)cc3)c(C#N)cc2F)n[nH]1 | – | 4.85 µM (active)
COC(=O)c1ccc(OC)cc1 | 4.97% [at 115 µM] | –
O=C[C@H](O)[C@@H](O)[C@H](O[C@H]1O[C@H](CO)[C@@H](O[C@H]2O[C@H](CO)[C@@H](O)[C@H](O)[C@H]2O)[C@H](O)[C@H]1O)[C@H](O)CO | 7.68% | –
C=C1C[C@@]23CC4C5[C@@]6(C)C[C@H](O)C[C@@]57C2[C@H](O)[C@@H]1[C@H](O)[C@H]3[C@H]7N4C6 | -1.96% | –
CCCCC/C=C\C/C=C\C[C@H](O)/C=C/C=C\CCCC(=O)O | 15% [at 0.757 µM] | –
CCC(=O)NC[C@H](Cc1ccc(OCCc2nc(-c3ccccc3)oc2C)cc1)NC(C)=CC(=O)c1ccc(C(F)(F)F)cc1 | 0.878% | –
CC1=C(O)C(=O)CO1 | 16.7% [at 115 µM] | –
COc1ccc(C[C@@H](C)[C@@H](C)Cc2ccc(OC)c(OC)c2)cc1OC | – | 6.11 µM (active)
CCCCCCCCCCCCCC | -4.84% [at 115 µM] | –
COC(=O)C1(Cc2ccc(O)c(CC3OC3(C)C)c2)OC(=O)C(O)=C1c1ccc(O)cc1 (stereo not given) | 6.67% | –
C=C(C)[C@@H]1CCC2(C(=O)O)CC[C@]3(C)[C@H](CC[C@@H]4[C@@]5(C)CCC(=O)C(C)(C)[C@@H]5CC[C@]43C)[C@@H]12 (stereo not given in full) | -0.745% | –
CC(O)CC(=O)O (stereo not given) | -0.185% | –

Structure (SMILES) | activity change, negative = reduced viability | Potency
Nc1nc(Cl)nc2c1ncn2[C@@H]1O[C@H](CO)C(O)[C@H]1O (stereo not given in full) | -30.5% | –
C=CC(C)(CCC=C(C)C)OC=O (stereo not given) | -0.713% [at 115 µM] | –
CC(C)=CCC/C(C)=C/C(=O)O | 2.65% [at 115 µM] | –
CC12CCC(C1)C(C)(C)C2O (stereo not given) | -23.8% [at 115 µM] | –
CC(=O)OC(C)c1ccccc1 (stereo not given) | 5.82% [at 115 µM] | –
COc1cc(C)cc(C(=O)O)c1C1=C(O)c2cccc(O)c2C(=O)C1=O | -0.258% | –
COC1=CC(=O)CC(C)C12Oc1cc(OC)cc(OC)c1C2=O (stereo not given) | -2.31% | –
NC1C(O)OC(CO)[C@@H](O)[C@@H]1O[C@H]1O[C@@H](C(=O)O)C(O)C(O)C1O (stereo not given in full) | 14.6% | –
C[C@H]1[C@H](C)CC[C@]2(C(=O)O)CC[C@]3(C)C(=CC[C@@H]4[C@@]5(C)C[C@@H](O)[C@H](O)C(C)(C)[C@@H]5CC[C@]43C)[C@H]12 | 0.456% | –
COc1c2ccoc2c(OC[C@@H](OC(C)=O)C(C)(C)O)c2oc(=O)ccc12 | -4.64% | –
CCCCC[C@H](O)/C=C/[C@H]1OC(O)C[C@H](O)[C@@H]1C/C=C\CC(=O)O (stereo not given in full) | 12.3% [at 0.757 µM] | –
CC1(C)CCC[C@]2(C)[C@H]3CCO[C@]3(C)CC[C@@H]12 | -0.0097% [at 115 µM] | –
CC12C=CC(=O)C=C1CCC1C2C(=O)CC2(C)C(=O)CCC12 (stereo not given) | 14.2% | –
COc1ccc2c(c1)C(=O)CC(c1ccc(OC)c(OC)c1)O2 (stereo not given) | 15% | –
O=C(NCCCCNCCCNC(=O)c1ccccc1)c1ccccc1 | 4.04% | –
CCCCN | 2.07% | –
COc1ccc(-c2coc3cc(O)ccc3c2=O)cc1OC | -11.9% | –
CCC(=O)OCC(=O)[C@@]1(OC(=O)CC)[C@@H](C)C[C@@H]2[C@H]3CCC4=CC(=O)C=C[C@]4(C)[C@@]3(F)[C@@H](O)C[C@@]21C | -4.65% | –
Nc1nc(Cl)nc2c1ncn2[C@@H]1O[C@H](CO)[C@@H](O)[C@H]1F | – | 2.17 µM (active)
COc1cc(/C=C/c2ccccc2)cc(OC)c1 | -9.04% | –
